The values that follow come from PubChem BioAssay (NCATS).

A short description of assay [1]: AP1 Signaling Pathway (AID 357).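 Further: ME-180 reporter cells stimulated with EGF at its EC50 level; on the % scale 0 is the no-effect control and ±100 the full control effect.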 As to conditions: ME-180 AP-1-bla reporter, EGF-induced, beta-lactamase ratio, 5 h; at 38 µM (top of the series) unless noted. Put shortly: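 Modulation of EGF-driven AP-1 transcription was assessed with a beta-lactamase reporter in ME-180 cells. Compound and EC50 EGF were co-incubated 5 hours at 37 °C before 2.5-hour CCF4 loading at room temperature and dual-emission reading.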

For assay [2], the target named is Cytochrome P450 1A2 (Homo sapiens) (UniProt P05177). In words: p450-cyp1a2 (AID 410; calls by dose curve; further: potency means the concentration at half of the fitted maximal effect;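 on activity change, negative = inhibition: -100% = full effect of reference inhibitor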). Put shortly: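 20nM CYP1A2 with 100uM Luciferin-ME (at Km) in 100mM KPO4; compound preincubated 10 min, NADPH regeneration added, 60 min at room temperature. Luciferin quantified by luminescence after detection reagent; normalized to 57 uM furafylline.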
Assay [3] in a line: NFAT Signaling Pathway (AID 444).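 Further: carbachol stimulus at about its EC50 of 1 µM final; on the % scale 0 is the no-effect control and ±100 the full control effect.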 The conditions noted are these: Jurkat NFAT-bla M1, carbachol, beta-lactamase ratio, 5 h. Put shortly:
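Jurkat cells with NFAT-driven β-lactamase reporter and co-expressed M1 receptor, stimulated with carbachol (final 1 uM, ~EC50), compound titration, 5 h at 37 °C. CCF4 loaded 1 h at RT; 460/530 nm ratio gave %activity and AC50.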

In assay [4] the target is Glucocorticoid receptor (Homo sapiens) (UniProt P04150). In words: GR-GFP Redistribution (AID 450;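 active means compounds whose dose series gives a full or clear partial fitted curve of increased nuclear translocation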; further: potency means the concentration at half of the fitted maximal effect). As to conditions: U2OS GR-GFP nuclear translocation, laser cytometry, 2 h.
The target is the same in assay [5]. The assay is described as follows: GR-EFC Redistribution (AID 451; calls by dose curve; further: potency means the concentration at half of the fitted maximal effect). The conditions noted are these: CHO-K1 GR-EFC translocation, beta-gal luminescence, 2 h. Put shortly: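 CHO-K1 cells expressing nuclear EA and GR-ED fragments of b-gal; compounds titrated up to 46 uM final, 2 h at 37 C. GR nuclear translocation read as complemented b-gal luminescence after 1 h RT detection.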

Assay [6] addresses Mitogen-activated protein kinase 10 (Mus musculus) (UniProt Q61831). The assay is described as follows: JNK3 AlphaScreen Assay (AID 530).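 Further: kinase came from lysate of stimulated human HepG2 cells; signal reports phosphorylation of biotinylated GST-cJun 1-79 at Ser73 with 10 µM ATP; on the % scale 0 is the no-effect control and ±100 the full control effect.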 Put shortly:
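Pre-activated (IL-1β/TNFα) JNK3 in HepG2 lysates phosphorylates biotin-GST-cJun(1-79), 10 uM ATP; anti-phospho-cJun(Ser73) AlphaScreen read at room temperature, pH 7.6 Tris buffer. Compounds pre-incubated 15 min as titrations.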
(Bead proximity is the source of the signal in Alpha formats.)

The nature of assay [7]: Stat Signaling Pathway (AID 446).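 Further: ME-180 cervical cancer cells given 40 pM IL-6 alongside compound; SIE-controlled beta-lactamase reporter measured as 460/530 nm FRET emission ratio; on the % scale 0 is the no-effect control and ±100 the full control effect.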 As to conditions: ME-180 (cervical carcinoma) SIE beta-lactamase reporter, IL-6 stimulated, 5 h. Put shortly: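 IL-6/STAT signaling read in ME-180 cells via an SIE beta-lactamase reporter. Stimulus was 40 pM IL-6 (its AC50) for 5 hrs, so both activation and inhibition register.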
Setting [8] is: at 38 µM (top of the series) unless noted.

Values joined by “and” are separate entries in the source; they are usually repeats but may differ in a detail not shown here. Identical values can stand only once. Inconclusive results are not listed. Some structures have more than one record in an assay (separate samples or runs), and their calls can disagree. Active and inactive are the calls of the source. Unless noted, the call rests on the fitted dose curve; in most records, active means well fitted curve in either direction with a large enough effect (not every such curve was filed as active); inconclusive means small, poorly fitted or top-dose-only effect, or another doubt; inactive means flat fitted curve, though single readings scatter.

Sequence of Glucocorticoid receptor (Homo sapiens) (P04150 whole entry, looked up, the tested form may be a part): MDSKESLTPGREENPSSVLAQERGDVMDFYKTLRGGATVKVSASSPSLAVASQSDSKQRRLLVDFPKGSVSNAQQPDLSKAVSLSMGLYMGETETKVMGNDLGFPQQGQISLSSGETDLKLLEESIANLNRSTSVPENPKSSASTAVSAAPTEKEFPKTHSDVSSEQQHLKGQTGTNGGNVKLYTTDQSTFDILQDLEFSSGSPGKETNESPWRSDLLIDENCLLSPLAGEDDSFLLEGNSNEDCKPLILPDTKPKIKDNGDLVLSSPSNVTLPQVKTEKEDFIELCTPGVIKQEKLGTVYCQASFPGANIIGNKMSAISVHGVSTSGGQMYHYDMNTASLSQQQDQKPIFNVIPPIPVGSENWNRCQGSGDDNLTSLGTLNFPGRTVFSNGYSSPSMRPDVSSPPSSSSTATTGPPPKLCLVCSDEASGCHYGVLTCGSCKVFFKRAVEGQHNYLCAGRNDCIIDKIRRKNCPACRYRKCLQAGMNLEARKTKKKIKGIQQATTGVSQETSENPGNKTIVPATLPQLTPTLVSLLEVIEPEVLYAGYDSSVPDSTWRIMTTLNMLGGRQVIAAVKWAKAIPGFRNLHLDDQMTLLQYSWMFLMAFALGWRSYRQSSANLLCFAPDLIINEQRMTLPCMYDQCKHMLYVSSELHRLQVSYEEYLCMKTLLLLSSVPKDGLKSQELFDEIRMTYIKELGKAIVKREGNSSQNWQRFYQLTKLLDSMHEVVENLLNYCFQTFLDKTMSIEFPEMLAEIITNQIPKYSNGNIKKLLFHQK
Sequence of Cytochrome P450 1A2 (Homo sapiens) (P05177 whole entry, looked up): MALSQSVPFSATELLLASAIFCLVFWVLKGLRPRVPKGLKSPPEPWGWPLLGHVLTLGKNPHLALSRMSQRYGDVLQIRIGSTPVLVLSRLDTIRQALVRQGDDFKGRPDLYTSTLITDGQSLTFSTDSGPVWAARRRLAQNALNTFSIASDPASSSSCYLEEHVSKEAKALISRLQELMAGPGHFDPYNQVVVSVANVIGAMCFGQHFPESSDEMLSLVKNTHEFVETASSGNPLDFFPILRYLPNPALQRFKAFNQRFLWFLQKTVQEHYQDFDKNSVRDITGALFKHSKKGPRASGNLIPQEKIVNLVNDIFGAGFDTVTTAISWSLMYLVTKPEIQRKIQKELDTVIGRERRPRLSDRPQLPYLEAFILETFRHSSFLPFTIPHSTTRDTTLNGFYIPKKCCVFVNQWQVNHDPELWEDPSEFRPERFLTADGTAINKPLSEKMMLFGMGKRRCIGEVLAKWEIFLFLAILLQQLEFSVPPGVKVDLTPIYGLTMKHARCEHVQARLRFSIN

Take `O=C(c1ccc2c(c1)OCCO2)N1CCCCC1`: the values for the activity change, negative = inhibition in assay [1] and in assay [3] (setting [8]) were 1.86% (inactive) and 5.58% (inactive), respectively. Further, the Potency is 15.8 µM (active) in assay [2], > 46 µM (inactive) in assay [4] and > 46 µM (inactive) in assay [5]. Further, in assay [6], the call was inactive.
On to `CC1CNCCN1S(=O)(=O)c1cccc2cnccc12` (stereo not given), for which the activity change, negative = inhibition in assay [1] was 2.59% [at 17.2 µM] (inactive); in assay [3] (setting [8]), 4.83% [at 17.2 µM] (inactive). Further, in assay [7] (setting [8]), the activity, negative = inhibition was -1.62% [at 17.2 µM] (inactive). Besides, the Potency in assay [4] was > 20.6 µM (inactive).
`CC(C)NC[C@H](O)COc1cccc2ccccc12`: the Potency in assay [2] is 0.2 µM (active).
With `Nc1ncnc2c1c(-c1ccc(Oc3ccccc3)cc1)cn2C1CCCC1`, the activity change, negative = inhibition in assay [1] was -103% (active). Also, the Potency is 15.8 µM (active) in assay [2], > 46 µM (inactive) in assay [4] and > 46 µM (inactive) in assay [5]. Besides, the activity, negative = inhibition in assay [7] (setting [8]) was -13.6% (inactive).
Regarding `NC1(C(=O)O)CC1`, the activity change, negative = inhibition in assay [1] is 11.9% (inactive); in assay [3] (setting [8]), -11.2% (inactive). Moreover, the Potency in assay [4] is > 46 µM (inactive). For the same compound, the compound was called inactive in assay [6].
Regarding `c1ccc(CN2CCC3(CCCc4ccccc43)CC2)cc1`, the results for the activity change, negative = inhibition in assay [1] and in assay [3] (setting [8]) were 11.9% (inactive) and -19.1% (inactive), respectively. For the same compound, in assay [7] (setting [8]), the activity, negative = inhibition is -10.2% (inactive). Also, the Potency in assay [4] was > 46 µM (inactive). The compound was classed as inactive in assay [6].
Consider `NCCS(=O)O`, for which the results for the activity change, negative = inhibition in assay [1] and in assay [3] (setting [8]) were 7.28% (inactive) and 3.37% (inactive), respectively. In assay [2], the Potency result is “inactive”. For the same compound, the Potency in assay [4] and in assay [5] was > 46 µM (inactive) each time. In addition, in assay [6], the result was inactive.
In the case of `Cc1cc2c(cc1Cl)N(C(=O)Nc1ccnc3ccccc13)CC2`, the activity change, negative = inhibition is -29.6% (inactive) in assay [1] and 4.5% (inactive) in assay [3] (setting [8]). The Potency in assay [4] and in assay [5] was > 46 µM (inactive) each time. Also, the result in assay [6] was inactive.
As to `O=C(O)c1cc2cc(F)ccc2[nH]1`, the Potency entry in assay [2] is “inactive”. The activity change, negative = inhibition in assay [3] (at 17.2 µM (top of the series)) is -6.32% (inactive); in assay [3] (at 38 µM (top of the series)), -3.11% (inactive). The activity, negative = inhibition in assay [7] (setting [8]) is -0.809% [at 17.2 µM] (inactive). Moreover, the Potency in assay [4] is > 46 µM (inactive) and > 20.6 µM (inactive); in assay [5], > 46 µM (inactive). The call in assay [6] was inactive.
Consider `O=C(O)C1=CCNCC1`, for which the activity change, negative = inhibition in assay [1] is -4.73% (inactive); in assay [3] (setting [8]) it was -0.658% (inactive). For the same compound, in assay [2], the Potency entry was “inactive”. Further, the Potency in assay [4] was > 46 µM (inactive). Also, in assay [6], the outcome was inactive.
On to `O=C(OCCN1CCOCC1)C1(c2ccccc2)CCCCC1`, for which the activity change, negative = inhibition in assay [1] was -11.4% (inactive). Moreover, the Potency in assay [2] is 31.6 µM (active); in assay [4], > 46 µM (inactive).
`CCCc1c(OCCCOc2ccc(OCC(=O)O)cc2)ccc(C(C)=O)c1O`: the activity change, negative = inhibition was -9.01% (inactive) in assay [1] and -26.4% (inactive) in assay [3] (setting [8]). Moreover, the Potency in assay [2] was 31.6 µM (active); in assay [4], > 46 µM (inactive); in assay [5], > 46 µM (inactive). In assay [6], the outcome was inactive.
For `N#CC(C#N)=C(N)/C(C#N)=C/c1ccc(O)cc1`, the activity change, negative = inhibition is -3.7% (inactive) in assay [1] and 3.6% (inactive) in assay [3] (setting [8]). Further, the Potency is 3.98 µM (active) in assay [2], > 46 µM (inactive) in assay [4] and > 46 µM (inactive) in assay [5]. Moreover, the compound was called inactive in assay [6].
For the compound `N=C(N)c1ccc(OCCCCCOc2ccc(C(=N)N)cc2)cc1` (tested in a mixture with another compound), the activity change, negative = inhibition in assay [1] is 5.08% (inactive). Also, the Potency in assay [4] and in assay [5] was > 46 µM (inactive) each time. In addition, the result in assay [6] was inactive.
For `COc1ccc(NC(=O)c2ccc(-c3ccc(-c4noc(C)n4)cc3C)cc2)cc1N1CCN(C)CC1`, the activity change, negative = inhibition in assay [1] was -2.61% (inactive). Besides, in assay [2], the Potency result is “inactive”. Besides, the activity, negative = inhibition in assay [7] (setting [8]) is -18.9% (inactive). Also, the Potency in assay [4] and in assay [5] was > 46 µM (inactive) throughout. Besides, the compound was classed as inactive in assay [6].
In the case of `O=C(O)c1cccnc1C(=O)O`, the activity change, negative = inhibition in assay [1] was -4.89% (inactive); in assay [3] (setting [8]) it was -4.14% (inactive). Also, the Potency result in assay [2] is “inactive”. In assay [6], the compound was called inactive.
Turning to `CN(C)CCC(c1ccc(Br)cc1)c1ccccn1` (stereo not given), the values for the activity change, negative = inhibition in assay [1] and in assay [3] (setting [8]) were 14% [at 17.2 µM] (inactive) and -90.1% [at 17.2 µM] (active), respectively. For the same compound, the activity, negative = inhibition in assay [7] (setting [8]) was 1.22% [at 17.2 µM] (inactive).
With `N[C@H](C(=O)O)c1cc(O)cc(O)c1`, the activity change, negative = inhibition is 7.53% (inactive) in assay [1] and -1.35% (inactive) in assay [3] (setting [8]). Also, the Potency result was “inactive and 31.6 µM (active)” in assay [2]; > 46 µM (inactive) in assay [4]; > 46 µM (inactive) in assay [5]. Besides, the call in assay [6] was inactive.
In the case of `NC1(C(=O)O)CCCCC1`, the activity change, negative = inhibition in assay [1] is -0.957% (inactive); in assay [3] (setting [8]) it was 3% (inactive). Also, the Potency in assay [4] and in assay [5] was > 46 µM (inactive) throughout.
As for `COc1ccccc1N1CCN(CCCNc2c(C)c(=O)n(C)c(=O)n2C)CC1`, the activity change, negative = inhibition in assay [1] was 8.51% (inactive); in assay [3] (setting [8]) it was -22.9% (inactive). Besides, the Potency in assay [4] is > 46 µM (inactive). For the same compound, in assay [6], the outcome was inactive.
For the compound `C[C@H](O)C(=O)C1=Nc2c(nc(N)[nH]c2=O)NC1`, the activity change, negative = inhibition in assay [1] is 12.2% (inactive); in assay [3] (setting [8]) it was -2.7% (inactive). Further, the Potency entry in assay [2] was “inactive”. The Potency in assay [4] and in assay [5] was > 46 µM (inactive) in each case. Moreover, the result in assay [6] was inactive.
As for `CCCCCCCCCCCCCCSCC(=O)O`, in assay [1], the activity change, negative = inhibition is -3.84% (inactive). In addition, the Potency result in assay [2] is “inactive”. Further, the activity, negative = inhibition in assay [7] (setting [8]) was -3.53% (inactive). Also, the Potency in assay [4] and in assay [5] was > 46 µM (inactive) throughout. The result in assay [6] was inactive.
As for `CC(C)NCC(O)COc1ccc(CC(N)=O)cc1` (stereo not given), in assay [1], the activity change, negative = inhibition was 5.57% [at 17.2 µM] (inactive). For the same compound, in assay [7] (setting [8]), the activity, negative = inhibition was 14% [at 17.2 µM] (inactive).
With `O=C(O)C1=CCCN(CCON=C(c2ccccc2)c2ccccc2)C1`, the activity change, negative = inhibition in assay [1] was 5.02% (inactive); in assay [3] (setting [8]) it was -1.26% (inactive). Further, the activity, negative = inhibition in assay [7] (setting [8]) was -1.1% (inactive). The Potency in assay [4] and in assay [5] was > 46 µM (inactive) each time. Also, the outcome in assay [6] was inactive.
Regarding `Cc1nc(N=Nc2cc(S(=O)(=O)O)c3cc([N+](=O)[O-])cc(S(=O)(=O)O)c3c2)c(COP(=O)(O)O)c(C=O)c1O`, the activity change, negative = inhibition in assay [1] was -0.539% (inactive); in assay [3] (setting [8]) it was 2.42% (inactive). For the same compound, the Potency in assay [2] was 39.8 µM (active); in assay [4] it was > 46 µM (inactive). The outcome in assay [6] was inactive.
On to `N[C@@H](Cc1ccc(O)c(I)c1)C(=O)O`, for which the activity change, negative = inhibition in assay [1] was 9.71% [at 17.2 µM] (inactive); in assay [3] (setting [8]), -2.26% [at 17.2 µM] (inactive). For the same compound, the activity, negative = inhibition in assay [7] (setting [8]) was 5.15% [at 17.2 µM] (inactive). Besides, in assay [4], the Potency is > 20.6 µM (inactive).
In the case of `O=c1onc2n1-c1cc(Br)ccc1OC2`, the activity change, negative = inhibition in assay [1] was 1.26% (inactive); in assay [3] (setting [8]), 3.41% (inactive). In addition, the Potency was 0.794 µM (active) in assay [2] and > 46 µM (inactive) in assay [4]. The call in assay [6] was inactive.
Consider `COc1ccccc1N1CCN(CCN(C(=O)c2ccc(F)cc2)c2ccccn2)CC1`, for which the activity change, negative = inhibition in assay [1] is 1.26% (inactive); in assay [3] (setting [8]), -0.748% (inactive). Also, the Potency in assay [4] and in assay [5] was > 46 µM (inactive) throughout.
`O=[N+]([O-])c1cccc2cn[nH]c12`: the Potency was 12.6 µM (active) and 2.51 µM (active) in assay [2]; > 46 µM (inactive) and > 20.6 µM (inactive) in assay [4]; > 46 µM (inactive) in assay [5]. Moreover, the activity change, negative = inhibition in assay [3] (at 17.2 µM (top of the series)) is -4.2% (inactive); in assay [3] (at 38 µM (top of the series)), -7.34% (inactive). In addition, the activity, negative = inhibition in assay [7] (at 17.2 µM (top of the series)) was -4.16% (inactive); in assay [7] (at 38 µM (top of the series)), -5.67% (inactive). Moreover, the result in assay [6] was inactive.
